# In the library only some 3.2% were active in any assay of this set; here they are far more common.
# ANO1 block: TMEM16A chloride channel inhibitors, primary screen, cell-based, HTS; AID 588511, 2011; actives 1.2% (n = 310,000); normalized B-score (activity score, 25-100; higher = stronger inhibition) at 10 µM; HEK293 TMEM16A/YFP iodide influx fluorescence, ionomycin;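 active means ratio plate-corrected score three or more library SD toward inhibition, starting fluorescence score within five deviations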;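 further: score derived from kinetic fluorescence span divided by baseline fluorescence per well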
# CHT PAM: CHT positive allosteric modulators, primary screen, cell-based, membrane potential dye, choline EC20. High affinity choline transporter 1 (Homo sapiens), Q9GZV3. CHT-expressing cells; stronger effect = higher value; LV-AA mutant CHT in HEK293 cells. B-score at 10 µM. actives 0.49% (n = 310,000). AID 488977, 2010;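 active means initial fluorescence not abnormally high and integrated response B-score, plate-corrected, over 3 SD above library mean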
# CHT inh: inhibitors of human choline transporter CHT | CHT-expressing cells, membrane potential dye, choline response; stronger effect = lower value | B-score at 10 µM | actives 0.86% (n = 310,000);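 active means B-score over 3 SD under the library average, and starting fluorescence ratio not unusually high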;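 further: choline stimulus applied at its EC90 after an EC20 pre-addition; B-score computed on integrated fluorescence ratio after choline addition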
# HDAC3 inhib: HDAC3 deacetylase inhibitors, primary screen, biochemical, fluorescence, cell-free homogeneous. actives 0.15% (n = 320,000). recombinant HDAC3, fluorogenic peptide/trypsin coupled. Histone deacetylase 3 (Homo sapiens), O15379. AID 2718, 2010. inhibition, % at 8.3 µM; in the data active means inhibition above about 26%, passing the limit was not always enough
# PHOSPHO1 block: PubChem AID 1565 | Phosphoethanolamine/phosphocholine phosphatase (Homo sapiens), Q8TCT1 | actives 1.1% (n = 290,000) | inhibition, % at 13.3 µM | recombinant PHOSPHO1, absorbance phosphatase assay; in the data active means inhibition above about 60%
# Target sequence (Q8TCT1 whole entry, looked up): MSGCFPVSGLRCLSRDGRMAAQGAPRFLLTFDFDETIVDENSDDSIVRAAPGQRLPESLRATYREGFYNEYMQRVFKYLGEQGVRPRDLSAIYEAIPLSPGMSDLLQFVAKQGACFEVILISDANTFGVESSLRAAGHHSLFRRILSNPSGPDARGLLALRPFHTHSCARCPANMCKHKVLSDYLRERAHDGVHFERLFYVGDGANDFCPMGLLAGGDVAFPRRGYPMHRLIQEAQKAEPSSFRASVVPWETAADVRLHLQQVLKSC
# TMEM16A act: TMEM16A chloride channel activators or potentiators, primary screen, cell-based, HTS | HEK293 TMEM16A/YFP-H148Q/I152L, iodide quench fluorescence; stronger effect = lower value | B-score at 10 µM | actives 0.3% (n = 340,000) | AID 623877, 2012;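 active means fluorescence-ratio B-score plate-corrected deviation score at least 3 library SD below zero, with starting fluorescence score within 5 deviations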;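 further: channel opened by trigger with iodide after compound preincubation; score built on the fluorescence ratio of max minus min over baseline; more negative score means more quench and so TMEM16A activation or potentiation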
# CHT inh conf: CHT inhibitors, confirmation, cell-based, membrane potential dye, duplicate. shares compounds with CHT inh. CHT-expressing cells, choline membrane potential dye; LV-to-AA substituted CHT, HEK293 cells. CHT activity remaining % of control (stronger effect = lower value), % at 10 µM. actives 70% (n = 2,400). AID 493221, 2011;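 active means choline transporter activity left, mean of duplicates at 10 µM, below buffer-only control mean minus 3 SD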;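 further: depolarization triggered by choline at its EC90 following an EC20 pre-addition; 0% = hemicholinium-3 full block and 100% = buffer-only control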
# HEK293 MPD ctr: membrane potential effects in parental HEK293, counter-screen for CHT inhibitor project, cell-based, membrane potential dye. shares compounds with CHT inh. choline response; active = decrease or increase beyond buffer ±3SD. membrane potential ratio readout (active if shifted either direction beyond buffer ±3SD; no single direction) at 10 µM. actives 4% (n = 2,400). AID 493222, 2011;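 further: parental cells lack the transporter so any hit is non-specific; ratio is peak minus trough fluorescence over baseline after EC90 choline challenge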
# * hit, by the source's call; i = inactive; / = no result given.
SMILES,ANO1 block,CHT PAM,CHT inh,HDAC3 inhib,PHOSPHO1 block,TMEM16A act,CHT inh conf,HEK293 MPD ctr
Cc1nc2ccc(N=NC3=C(O)CC(C)(C)CC3=O)cc2s1,i,i,i,6.6,-1.5,i,/,/
CS(=O)(=O)C1=NN2C(=N)/C(=C\c3ccc(OC(=O)c4ccco4)cc3)C(=O)N=C2S1,i,i,-6.85*,6.9,39.5,i,60.0%*,i
CC(CCc1ccc(O)cc1)NCc1ccc(Br)cc1 (centres undefined),i,i,-5.14*,-8.3,24.7,i,i,i
C=CCNc1cnn(-c2ccccc2)c(=O)c1Cl,i,i,i,-3.7,37.0,i,/,/
CC1=C(C(=O)NC(C)C)C2(CCC(C)CC2)OC1=O (centres undefined),25*,i,-6.24*,4.9,13.5,i,65.7%*,i
CC(C)N1CCN(CC2COc3ccccc3O2)CC1 (centres undefined),i,i,i,3.6,28.6,i,/,/
S=c1[nH]nc(C2COc3ccccc3O2)o1 (centres undefined),i,i,i,0.5,96.2*,i,/,/
COc1ccc(CC(=O)N(c2ccccc2)c2nc(C)cs2)cc1,i,i,i,0.9,-3.9,i,/,/
CCn1nc(C(=O)OCC(=O)NC(C)C)c2ccccc2c1=O,i,i,i,-2.3,24.3,i,/,/
CC(C)(C)NCC(O)COc1c(F)cc(Br)cc1F (centres undefined),i,i,i,-1.4,-1.4,i,/,/
CCCCn1c(-c2csc(CCC)c2)n[nH]c1=S,i,i,-5.57*,3.2,-33.3,i,i,i
CC(C)c1nc(C(=O)N2CCCC(N3CCN(c4cccc(Cl)c4)CC3)C2)cs1 (centres undefined),i,i,-11.9*,-0.2,/,i,2.6%*,i
COc1ccc(CCNC(=O)C2CCN(C(=O)NC3CCCCC3)CC2)cc1,i,i,i,14.5,10.4,i,/,/
COc1cc(/C=C2/S/C(=N/S(=O)(=O)Cc3ccccc3)NC2=O)c([N+](=O)[O-])cc1OC,i,i,-6.29*,1.5,10.0,i,37.3%*,i
N=c1n(CCN2CCCCC2)c2ccccc2n1CC(=O)c1ccc(Cl)c(Cl)c1,i,i,-5.42*,-4.9,11.6,i,i,i
Cc1ccc(S(=O)(=O)NC2=C(N3CCN(Cc4ccccc4)CC3)C(=O)c3ccccc3C2=O)cc1,i,i,-5.55*,4.5,59.2,i,70.9%*,i
COc1ccc(S(=O)(=O)N2CCCCCC2)cc1NS(=O)(=O)c1cc(C(=O)O)cc(C)c1C,/,/,/,-0.7,/,i,/,/
Cn1nc(C(=O)NCCCN2CCCCC2)c2c1-c1ccccc1SC2,i,i,-5.47*,1.5,19.9,i,36.8%*,i
CC(C)(C)c1ccc(OCC(=O)NNC(=S)NC(=O)c2ccccc2[N+](=O)[O-])c(Br)c1,i,i,i,0.5,-1.8,i,/,/
CC[N+]1(CC)CC2=Cc3c(ccc4ccccc34)C(C)C2C1 (centres undefined),i,i,-5.97*,-10.2,23.7,i,60.4%*,i
O=C(NC(=S)Nc1ccc(F)c(Cl)c1)C1CC1,i,i,i,-12.8,17.8,i,/,/
O=C(C[C@H]1C(=O)N(C2CCCCC2)C[C@@H]1Cc1ccccc1)Nc1ccccc1,i,i,i,10.2,-7.3,i,/,/
COCCNC(=O)c1ccc2c(=O)n(Cc3ccco3)c(SCC(=O)Nc3ccc(OC)cc3OC)nc2c1,i,i,i,5.6,3.8,i,/,/

# Bioassay records deposited in PubChem by several laboratories.
